Over roughly 35,000 sequences, “fluorescence intensity (a.u.)” has its median near 10,000; the highest 2% begin near 52,000. The sample holds the highest values, similar sequences and a random draw of the others, so the mix is not that of the screen.

This test has as its target T1, OsWOX13 (Oryza sativa, UniProt Q5QMM3 1-267).
T1 sequence: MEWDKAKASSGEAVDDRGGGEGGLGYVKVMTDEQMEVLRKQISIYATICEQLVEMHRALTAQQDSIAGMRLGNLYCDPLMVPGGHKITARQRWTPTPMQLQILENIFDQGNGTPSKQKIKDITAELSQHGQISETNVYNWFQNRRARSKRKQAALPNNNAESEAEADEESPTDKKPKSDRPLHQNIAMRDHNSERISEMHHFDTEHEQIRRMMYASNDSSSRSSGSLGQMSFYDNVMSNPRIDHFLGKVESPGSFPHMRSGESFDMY
Kind of test: protein-binding microarray (RPBM); PBS, 2% BSA, 51.3 ng/ul salmon testes DNA, 50 uM zinc acetate, 200 nM TF, 25 C, 1 h; high values mean tight binding. Conditions: protein: recombinant; tags: N-terminal polyhistidine and DsRed monomer fusion (pET32a); label: CyDye5-dUTP incorporated in the synthesized complementary strand; 3' TTTTT single-stranded linker to array surface; dsDNA, one strand shown. In short, it runs like this: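 Ni–NTA purification followed expression in E. coli BL21-CodonPlus of transcription factors fused N-terminally to a polyhistidine tag and DsRed. At 200 nM in PBS with 2% BSA, salmon testes DNA and 50 µM zinc acetate, the protein was incubated for 1 h at 25 °C with a custom Agilent array that had been primer-extended with Cy5-dUTP and blocked with 2% BSA. After washing, the array was read on an Axon 4000B scanner. The binding signal is per-feature fluorescence intensity in arbitrary units.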
As for “TCTAGCTATTAATTTGCTCTCATTTATAACTTAGCCGCTACGGAGTCACCTAGTGCAG”, the binding signal was 6390 fluorescence intensity (a.u.).

Regarding “ACTTTTCTATTTAATTTTATCTATTTTCTTAATAACTATGCGGAGTCACCTAGTGCAG”, the binding signal was 4340 fluorescence intensity (a.u.).

Take “CCTAATTGACAAATGATTTCACCACGTCCCTTTCCATTTTCGGAGTCACCTAGTGCAG”: the binding signal is 34200 fluorescence intensity (a.u.).

For “ATAATTGATTCAACCTCGTTCTTAATTTGATACATCCTTCCGGAGTCACCTAGTGCAG”, the binding signal is 32300 fluorescence intensity (a.u.).

Turning to “TAATTTTCTGAGTGATCAAATAATTGACCATAATTTTCCACGGAGTCACCTAGTGCAG”, the binding signal is 8420 fluorescence intensity (a.u.).

For “TAAACCAATTACAATGATTATTTTCAACCGACCACCGATTCGGAGTCACCTAGTGCAG”, the binding signal was 23300 fluorescence intensity (a.u.).

Take “AGGACTACTATAATTGCAACTGAAATAAAACCTTGGCTTGCGGAGTCACCTAGTGCAG”: the binding signal is 5450 fluorescence intensity (a.u.).

Take “CCCTCAATCAGCTGGTCGGCTGGTCGCACACACCACGTTCCGGAGTCACCTAGTGCAG”: the binding signal was 11500 fluorescence intensity (a.u.).

As for “TAACTAATTAGTTAACTAATCGTCAATGTCACTAGCTTCTCGGAGTCACCTAGTGCAG”, the binding signal is 45100 fluorescence intensity (a.u.).

On to “ATGATGAGATTGAGGTTGATATAGATAGCTTTGATGTTGACGGAGTCACCTAGTGCAG”, for which the binding signal is 23200 fluorescence intensity (a.u.).

Take “GTGATAATTGCAAAATTAGGAATTATGCAAGGGGTGTAGACGGAGTCACCTAGTGCAG”: the binding signal is 49400 fluorescence intensity (a.u.).

Regarding “TTTGCTAATGACAAATTAATTAGGCTTAATAAATTCGTCTCGGAGTCACCTAGTGCAG”, the binding signal is 41500 fluorescence intensity (a.u.).

Take “GGGAAGACGAGATTGAGTGGATCAAAAGCCCTAAACCAATCGGAGTCACCTAGTGCAG”: the binding signal was 8660 fluorescence intensity (a.u.).

“GCAGCTGACAGATGGAGGGATGTTCAGGATGTCCGGAGAACGGAGTCACCTAGTGCAG”: the binding signal is 3250 fluorescence intensity (a.u.).

On to “CTTAAATTGATTTATTTTGGAACGGAGAGAGTAATATGCACGGAGTCACCTAGTGCAG”, for which the binding signal was 53500 fluorescence intensity (a.u.).

With “ACATTTACTTAATTGTAAATATATATTTTGGTAATATATGCGGAGTCACCTAGTGCAG”, the binding signal is 9650 fluorescence intensity (a.u.).

Turning to “GACCTTATTTGCATTGATTGACCTTATTTGCATTGATTTTCGGAGTCACCTAGTGCAG”, the binding signal is 19600 fluorescence intensity (a.u.).

As to “ATATTTTGATTGAATATGACGTATCCTAGTAATTTGGACCCGGAGTCACCTAGTGCAG”, the binding signal was 59700 fluorescence intensity (a.u.).

For the sequence “ATATTGAATTATTGATTTGATGAAAATAATTTAGTATTATCGGAGTCACCTAGTGCAG”, the binding signal is 20500 fluorescence intensity (a.u.).

In the case of “GAAAATAGTATGATTGAAAATGACGTAAAGTGAATAGACCCGGAGTCACCTAGTGCAG”, the binding signal is 23000 fluorescence intensity (a.u.).

Regarding “AATTAATTAATTAGTCTGTTCTTATTGCTTAGTGTACTACCGGAGTCACCTAGTGCAG”, the binding signal is 53600 fluorescence intensity (a.u.).

As for “ATGATTGTGATTTATATTTTGAAATAAAGAGAGTAGTAATCGGAGTCACCTAGTGCAG”, the binding signal is 50500 fluorescence intensity (a.u.).

In the case of “CCTAATTTCTAACATTATATTGTTGCTTAGTGTACTAACTCGGAGTCACCTAGTGCAG”, the binding signal was 18700 fluorescence intensity (a.u.).

“TTATTCAGATAATTTGATGATGATGAAAGCAGAAGCTTTGCGGAGTCACCTAGTGCAG”: the binding signal is 8570 fluorescence intensity (a.u.).

Consider “ATAATTGATTGCTTTTGATGATTTCACCCTTATTTTGCTGCGGAGTCACCTAGTGCAG”, for which the binding signal is 65100 fluorescence intensity (a.u.).

Regarding “TACTACTAATTATTGTCTTCTTAGTAATCACCAAGTGTGCCGGAGTCACCTAGTGCAG”, the binding signal is 20700 fluorescence intensity (a.u.).

With “TTTCCATTAATAAATTGAAACATATTGAACTAGATCGTTCCGGAGTCACCTAGTGCAG”, the binding signal was 15600 fluorescence intensity (a.u.).

Turning to “TTTAATAATTTGTTTATAAAAGAAACTAAAGGGCACTGCTCGGAGTCACCTAGTGCAG”, the binding signal was 12200 fluorescence intensity (a.u.).

Consider “ATAAACTGGAACAGAAGGCCAGGCGGAAATAAACTGGACACGGAGTCACCTAGTGCAG”, for which the binding signal was 6490 fluorescence intensity (a.u.).

“GGCCTAATTCATTGACGGGAACTAAGTGGGCTGAATTCGTCGGAGTCACCTAGTGCAG”: the binding signal is 7250 fluorescence intensity (a.u.).

As to “CCCAAATTAATCATCATGTAATAGAATGATATATTCATTGCGGAGTCACCTAGTGCAG”, the binding signal was 49200 fluorescence intensity (a.u.).

With “GTGTCGCCAGTGATTGCAGTTTCAGTTCGAAATTTCTCTACGGAGTCACCTAGTGCAG”, the binding signal was 9490 fluorescence intensity (a.u.).

Consider “ATAACGAACGGATGAGATTGATCGCTACAATACTCTAGAGCGGAGTCACCTAGTGCAG”, for which the binding signal is 4050 fluorescence intensity (a.u.).

As to “TAAACTCCAAGTTGATTATCCAACGAATCGTAGCCTCGAGCGGAGTCACCTAGTGCAG”, the binding signal was 5690 fluorescence intensity (a.u.).

As to “GATCAATCATTTGCTGAGCTCGTGAATTCTGTCTGGTTCACGGAGTCACCTAGTGCAG”, the binding signal is 24300 fluorescence intensity (a.u.).

For “AATTTACACTTAATTTGCTATTTGCTATACATGTTTTCTACGGAGTCACCTAGTGCAG”, the binding signal is 10800 fluorescence intensity (a.u.).

Regarding “TAACTAATTATGTACTAACAAATTAGCTAGTCTACCATGCCGGAGTCACCTAGTGCAG”, the binding signal was 56600 fluorescence intensity (a.u.).

In the case of “TTCTAATAATTTGATATTAGGTCATTCCCTAATATTCGTGCGGAGTCACCTAGTGCAG”, the binding signal was 25000 fluorescence intensity (a.u.).

With “TTAAATTTAATTAAATTTAAAGCAGTTTGATTTTGACCAACGGAGTCACCTAGTGCAG”, the binding signal is 56000 fluorescence intensity (a.u.).

Turning to “CTTAATTAATAGGGTATTAATAACCTCCCTAAAGTCATTGCGGAGTCACCTAGTGCAG”, the binding signal is 60200 fluorescence intensity (a.u.).

Regarding “GTACAAAATTATCTAAAATTAACTACAAAATTATGTACTACGGAGTCACCTAGTGCAG”, the binding signal is 12800 fluorescence intensity (a.u.).

As for “AACTTAATTAAATTTAAAGCAGTTTGATTTTGACTAAAGTCGGAGTCACCTAGTGCAG”, the binding signal is 31800 fluorescence intensity (a.u.).

“ATTTCTTAATTTAATGCTATTCTGACTCCTTGCACCTCTACGGAGTCACCTAGTGCAG”: the binding signal was 12300 fluorescence intensity (a.u.).

With “TATAAATTTAGTCAAATTTAAAGCAGTTTGATTTTGACCACGGAGTCACCTAGTGCAG”, the binding signal is 26800 fluorescence intensity (a.u.).

As for “ACTAGCTAAATTATACCATGTTAACTTATACTATATTAGTCGGAGTCACCTAGTGCAG”, the binding signal is 9700 fluorescence intensity (a.u.).

Take “CCTTAATTAATTAATTAATTACGTGCTATTTATTTCTTGGCGGAGTCACCTAGTGCAG”: the binding signal was 55300 fluorescence intensity (a.u.).

Regarding “AATATAAATTAAATTTTATTTGCTAAAATTAATATCATTGCGGAGTCACCTAGTGCAG”, the binding signal is 15000 fluorescence intensity (a.u.).

(Values after article PMC7819943, “Rice protein-binding microarrays: a tool to detect cis-acting elements near promoter regions in rice”.)
